Assay outcomes from PubChem BioAssay.
The list is not random: actives were taken first. Their share in the collection is about 3.5%.
TEAD-YAP block – TEAD-YAP interaction inhibition. HEK-TIYL cells, TEAD-Gal4/YAP UAS-luciferase luminescence. inhibition, % at 9.12 µM. hit rate 1.4% among 640,000. AID 1259422; in the data active means inhibition above about 32%;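 further: 0% = median of test compound wells and 100% = reference inhibitor wells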
MITF primary – human MITF inhibition, primary screen; O75030; AlphaScreen MITF homodimerization, bead proximity signal; inhibition, % at 2.6 µM; hit rate 0.91% among 650,000; in the data active means inhibition above about 50%;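 further: 0% = vehicle wells with protein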
FBW7 activator – human FBW7 E3 ligase activation, primary screen | AlphaScreen FBW7–phospho-cyclin E peptide binding, activator screen | hit rate 0.13% among 650,000 | normalized activity (activation), % at 26.1 µM; in the data active means normalized activity above about 1.9%;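 further: purified mutant Fbw7 with reduced substrate affinity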
GPR151 activ – activators of human GPR151; activation, % at 11.2 µM; AID 1508602; hit rate 1% among 650,000; PathHunter beta-arrestin GPR151 cells, luminescence; in the data active means activation above about 4.9%;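 further: 0% = median of compound wells and 100% = cells with positive control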
Target sequence (Q8TDV0 whole entry, looked up): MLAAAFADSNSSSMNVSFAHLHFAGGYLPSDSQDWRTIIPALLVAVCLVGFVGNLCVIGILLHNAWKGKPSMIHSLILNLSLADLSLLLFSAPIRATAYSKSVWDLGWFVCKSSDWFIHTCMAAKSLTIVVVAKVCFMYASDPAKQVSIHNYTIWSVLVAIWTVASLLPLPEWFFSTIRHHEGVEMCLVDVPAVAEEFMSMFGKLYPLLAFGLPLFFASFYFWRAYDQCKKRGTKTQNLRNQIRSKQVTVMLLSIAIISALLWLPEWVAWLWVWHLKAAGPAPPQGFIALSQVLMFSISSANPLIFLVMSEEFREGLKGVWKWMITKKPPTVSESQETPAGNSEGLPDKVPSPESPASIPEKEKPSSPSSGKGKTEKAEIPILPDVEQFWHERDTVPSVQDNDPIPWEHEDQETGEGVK
GPR151 confirm – human GPR151 activation, confirmation screen; 6,700 tested, under 10 active; shares compounds with GPR151 activ; activation, % at 11.2 µM; GPR151 PathHunter beta-arrestin cells, luminescence, 90 min; % of EA-reagent control over plate median;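 active means mean percent activation across replicates above the confirmation screen cutoff of 4.91%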
GPR119 ag – counter-screen for GPR151 activators: effect on human GPR119. shares compounds with GPR151 activ. GPR119 PathHunter beta-arrestin cells, luminescence, 90 min; 0 = compound-well median, 100 = enzyme-acceptor control. activation, % at 11.2 µM. hit rate 0.3% among 6,700;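 active means mean percent activation in the counterscreen above 29.09%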;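 further: counterscreen on off-target GPR119 to flag nonselective hits from the GPR151 activator screen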
Numbers without * were called inactive; x = no result shown; ! = not confirmed by another sample.

SMILES	TEAD-YAP block	MITF primary	FBW7 activator	GPR151 activ	GPR151 confirm	GPR119 ag
COc1cc(C2c3c(oc4ccc(F)cc4c3=O)C(=O)N2c2nccs2)ccc1O (stereo unspecified)	8	9	0	6.2*	-1	4
COc1ccc2c(c1)CCC(C)N2S(=O)(=O)c1ccc(C2CNC(=O)C2)cc1 (stereo unspecified)	3	2	0	8.3*	0	4
CCCN1C(=O)C2C(C(=O)Nc3cccc(C)c3)C3C=CC2(O3)C1C(=O)NC1CCCC(C)C1C (stereo unspecified)	-9	1	0	-1	x	x
C=CCOc1ccc(C2/C(=C(/O)c3ccc(OCC)c(C)c3)C(=O)C(=O)N2Cc2cccnc2)cc1 (stereo unspecified)	3	-19	0	6.6*	0	-17
O=C1C2CC=C(Cl)CC2C(=O)N1c1ccccn1 (stereo unspecified)	5	2	0	1	x	x
COc1cc(C(=O)NNC(=O)CCN2CCCCC2)cc(OC)c1OC	9	-16	0	4.9*	-1	-14
Cn1cc(S(=O)(=O)Oc2ccc(Cl)cc2Cl)c(=O)n(C)c1=O	-2	-1	0	1	x	x
O=S(=O)(c1ccc(NC(=S)N/N=C/c2ccc(O)c(O)c2)cc1)N1CCOCC1	10	-15	0	0	x	x
CCCc1nc(C(C)(C)O)c(C(=O)OCc2oc(=O)oc2C)n1Cc1ccc(-c2ccccc2-c2nn[nH]n2)cc1	-1	-9	0	11*!	0	1
CCOC(=O)C1=C(C)N=c2s/c(=C/c3ccc(-c4ccc(C(=O)OCC)cc4)o3)c(=O)n2C1c1ccc(N(C)C)cc1 (stereo unspecified)	-23	3	0	0	x	x
C/C(=N/NC(=O)c1cccc(Cl)c1)c1ccc([N+](=O)[O-])o1	-43	15	0	5.7*	0	3
COCCCNC(=O)c1cccnc1SCc1ccccc1Cl	2	-10	0	5.5*	-1	-13
COC(CNC(=O)C1CCN(c2nc3ccccc3[nH]2)CC1)OC	-9	17	1	0	x	x
COc1ccc(NS(=O)(=O)c2ccc(-c3ccc(S(=O)(=O)Nc4ccc(OC)cc4OC)cc3)cc2)c(OC)c1	-9	11	0	-1	x	x
c1ccc2oc(NC3=NCN(C4CCCCC4)CN3)nc2c1	-13	-9	0	9.9*	1	4
COC(=O)c1c(NC(=O)c2ccc(S(=O)(=O)N(C)C)cc2)sc2c1CCN(C(C)=O)C2	4	7	0	1	x	x
CN1C(=O)OC2(C)CCc3ccccc3C12C (stereo unspecified)	5	-10	0	5.0*	0	8
CCCCCCCC1=NN2C(=N)/C(=C/c3ccc(-c4ccccc4[N+](=O)[O-])o3)C(=O)N=C2S1	-1	5	1	5.6*	0	8
O=[N+]([O-])c1cn[nH]c1-c1nnn(C23CC4CC(CC(C4)C2)C3)n1	-6	14	0	2	x	x
Nc1cc(=O)[nH]c(SCc2cn3ccccc3n2)n1	0	-4	0	5.4*	0	-5
CCOC(=O)C1=C(CN2CCN(CC)CC2)NC(=O)NC1c1cc(C)ccc1C (stereo unspecified)	-6	-21	0	7.5*	0	8
CCOc1ccc(C(C)NC(=O)c2ccc(OC)cc2)cc1 (stereo unspecified)	5	14	0	6.2*	1	10
CC(C)NCCOc1ccc(Cl)cc1Br	-7	2	0	-2	x	x
N#Cc1cc2cc3c(cc2nc1SCC(=O)Nc1ccc(F)cc1)OCCO3	7	-8	0	6.2*	0	-10
N#Cc1c(-c2ccccc2)cc(-c2ccccc2)nc1SCc1ccc(Cl)cc1	2	-1	0	5.5*	1	-6
SMILES	TEAD-YAP block	MITF primary	FBW7 activator	GPR151 activ	GPR151 confirm	GPR119 ag
O=C(Nc1ccc2[nH]ncc2c1)c1cc(O[C@@H]2CCCN(Cc3ccccc3)C2)ccn1	-2	14	1	0	x	x
O=C(C1CC12CCN(Cc1ccc3c(c1)OCO3)CC2)N1CCN(Cc2ccccn2)CC1 (stereo unspecified)	5	10	0	1	x	x
CSC1=NC(c2cccc([N+](=O)[O-])c2)C(C(=O)OC(C)C)=C(C)N1 (stereo unspecified)	1	4	0	5.1*	0	7
CCOC(CNC(=O)c1c[nH]c2ccc(S(=O)(=O)N3CCc4ccccc43)cc2c1=O)OCC	19	4	0	2	x	x
COc1ccc(-c2nnc3sc(NC(=O)COc4ccccc4F)nn23)cc1OC	5	5	0	1	x	x
CC(C)N(CCNC(=O)c1cccc(-c2ccccc2)n1)C(C)C	3	15	0	-1	x	x
CN(C(=O)CN1C(=O)COc2c1cc(Cl)c1cccnc21)C1CCCCC1	-6	-6	0	0	x	x
CCOC(=O)C1CCN(S(=O)(=O)c2cc3[nH]c(=O)c(=O)[nH]c3cc2C)CC1	-1	-8	0	5.2*	0	-2
COc1ccc(S(=O)(=O)N(CC(=O)N2CCN(c3ccccc3)CC2)c2ccc(C)cc2)cc1	6	2	0	1	x	x
O=C(O)c1c(Br)sc(-c2ccccc2)c1-c1ccccc1	-11	-1	0	7.1*	0	-2
c1ccc2oc(-c3ccc(-c4nc5ccccc5o4)cc3)nc2c1	2	7	0	-1	x	x
CCOC(=O)c1c(NC(=O)c2cccs2)sc(C(=O)Nc2ccc(OC)cc2OC)c1C	-4	-1	0	5.2*	1	4
O=C1C2C(c3ccccc3)OC3(C(=O)c4ccccc4C3=O)C2C(=O)N1CCc1ccc(F)cc1 (stereo unspecified)	-2	0	0	7.5*	0	9
CCCCOc1ccc(C(=O)NNC(=S)NC(=O)c2cc3cc(Br)ccc3oc2=O)cc1	11	4	0	1	x	x
COc1cc(OC)cc(C(=O)NC(C(=O)NCCc2ccccn2)C(C)C)c1 (stereo unspecified)	-1	3	0	-2	x	x
Cc1cccc(NC(=O)c2sc3ncnc(N4CCN(c5ccccc5)CC4)c3c2C)n1	-5	-13	0	-1	x	x
O=C1N[C@@H](Cc2ccccc2)C(=O)N2CCN(Cc3ccccc3Cl)C[C@H]12	5	14	0	0	x	x
O=C(N=Nc1c(O)n(CO)c2ccccc12)c1ccncc1	-8	6	0	4.9*	0	9
O=C(NCCc1ccc(O)cc1)c1csc(-c2cccs2)n1	-3	36	0	6.4*	0	5
N#Cc1c(-c2ccccc2)cc(-c2ccccc2)nc1SCC(=O)N1CCCCC1	11	6	0	1	x	x
O=C1CCCN1CCn1cnc2c(NCc3ccccc3)nc(NCc3cccnc3)nc21	0	4	1	-2	x	x
CCCCOC(=O)c1cccc(-c2ccc(/C=C3\C(=O)N(CCO)C(=O)C(C#N)=C3C)o2)c1	-23	-5	0	8.9*	0	-4
CC(C)(C)C(=O)NC1(C(F)(F)F)NC(=O)N(c2ccccc2F)C1=O (stereo unspecified)	-1	-11	0	6.6*	1	10
CCCOc1cc2oc(=O)cc(C)c2cc1Cl	-10	8	0	5.4*	0	-5
COc1ccccc1NC(=O)c1ccc(SCC(=O)NC2CCCCCC2)c([N+](=O)[O-])c1	13	15	0	8.3*	0	6
